Assay outcomes from PubChem BioAssay.
In the library only some 2.9% were active in any assay of this set; here they are far more common.
SMARCA2 activ – activators of SMARCA2 function; MG213 cells, MMTV-luciferase reporter, dexamethasone, overnight; activation, % at 9.1 µM; hit rate 1% among 370,000; AID 652017; in the data active = activation above about 7.8%;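 also: 0% = vehicle wells and 100% = reference activator wells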
proKLK7 act – activators of human kallikrein-7 zymogen; activation, % at 7 µM; hit rate 0.9% among 370,000; P49862; AID 652039; purified proKLK7, EDANS-DABCYL substrate fluorescence; 100% is mature enzyme control, 0% vehicle;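 active = activation above the mean of all tested compounds plus 3 SD, computed per campaign excluding outliers beyond control limits, cut at about 13% in these data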
Target sequence (P49862 whole entry, looked up): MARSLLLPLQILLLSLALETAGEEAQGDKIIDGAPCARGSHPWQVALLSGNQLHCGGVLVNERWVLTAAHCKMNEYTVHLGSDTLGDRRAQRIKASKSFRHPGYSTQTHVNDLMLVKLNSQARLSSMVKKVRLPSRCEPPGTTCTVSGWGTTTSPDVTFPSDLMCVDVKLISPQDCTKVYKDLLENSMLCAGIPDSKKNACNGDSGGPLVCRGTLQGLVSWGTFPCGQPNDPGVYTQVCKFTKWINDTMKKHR
FAS-TE inh – inhibitors of human fatty acid synthase thioesterase domain | P49327 | recombinant FAS-TE, OMFH fluorogenic substrate, fluorescence endpoint | inhibition, % at 15 µM | hit rate 0.67% among 360,000;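 active = compounds whose normalised, plate-corrected inhibition of enzyme fluorescence in the single-dose primary screen is 50% or more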;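 also: 0% = DMSO with enzyme and 100% = substrate without enzyme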
GAA850 FXN act – activators of GAA850 frataxin (FXN) promoter | HEK293 lucGAA850 FXN promoter luciferase reporter, 24 h; percent of 10 µM SAHA response | activation, % at 6 µM | hit rate 0.56% among 360,000;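 active = activation above the average of all compounds screened plus 3 SD, cutoff fixed separately per campaign, cut at about 7.5% in these data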;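 also: 0% = DMSO wells and 100% = 10 µM SAHA wells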
KLK7 act conf – proKLK7 activation, confirmation; shares compounds with proKLK7 act; purified proKLK7, EDANS-DABCYL substrate fluorescence; scaled: vehicle 0, mature enzyme 100; activation, % at 7 µM; hit rate 68% among 3,200;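 active = activation, as change over the incubation, above the mean of all tested compounds plus 3 SD, cut at about 13% in these data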
EDANS interfere – counter-screen for kallikrein-7 activators: EDANS-DABCYL optical interference; hit rate 80% among 3,200; shares compounds with proKLK7 act; EDANS-DABCYL substrate fluorescence interference, no enzyme, 4 h; solvent 0%, active enzyme control 100%; activation, % at 7 µM;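 active = activation above the all-compound mean plus 3 SD, ignoring values outside control-based bounds, cut at about 4.8% in these data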;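 also: value is the 4 h activation minus the activation read at time zero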
EDANS interf – optically interferes with EDANS-DABCYL fluorescence, kallikrein-7 activator counter-screen; shares compounds with proKLK7 act; hit rate 20% among 250; EDANS-DABCYL peptide fluorescence interference, no enzyme; EC50, µM;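 active = compounds that raise the fluorescence signal in this interference counterscreen, with EC50 at or below 10 µM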;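 also: intact quenched peptide substrate alone read at 355 nm excitation and 520 nm emission; signal is fluorescence gain from T0 to T4 after four hours at room temperature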
The depositor's hits bear a star.

For CN(C)c1ccc(S(=O)(=O)NCC(=O)OCC(=O)Nc2cccc(Cl)c2)cc1[N+](=O)[O-] the results were SMARCA2 activ 1.0, proKLK7 act 0.3, FAS-TE inh -7.1 and GAA850 FXN act -1.0.
For CCN(CC)CCCNC(=O)C1CCC(CNS(=O)(=O)c2c(C)cc(C)cc2C)CC1 (centres undefined) the results were SMARCA2 activ 2.5, proKLK7 act -0.3, FAS-TE inh -1.6 and GAA850 FXN act 1.0.
`CCc1cc(=O)oc2c3c(cc(OCC(=O)N[C@H](C(=O)O)[C@H](C)CC)c12)OC(C)(C)CC3` gave SMARCA2 activ 1.6, proKLK7 act 47.9*, FAS-TE inh 0.1, GAA850 FXN act 1.1, KLK7 act conf 48.6* and EDANS interfere 49.2*.
`CCCc1cc(=O)oc2c3c(cc(OCC(=O)NCc4ccncc4)c12)OC(C)(C)CC3` gave SMARCA2 activ 1.7, proKLK7 act -6.8, FAS-TE inh -2.8 and GAA850 FXN act -2.8.
For CC(=O)c1ccc(-c2cccs2)s1 the results were SMARCA2 activ 0.7, proKLK7 act 63.3*, FAS-TE inh 3.2, GAA850 FXN act 1.8, KLK7 act conf 63.3* and EDANS interfere 68.5*.
`COc1ccccc1-n1c(N)c(C(=O)NCC2CCCO2)c2nc3ccccc3nc21` (centres undefined) gave SMARCA2 activ -0.2, proKLK7 act 14.4*, FAS-TE inh -2.6, GAA850 FXN act 1.9, KLK7 act conf -168.4 and EDANS interfere -173.9.
For Cc1ccc2[nH]c3nc(NN)nnc3c2c1 the results were SMARCA2 activ 1.3, proKLK7 act 0.0, FAS-TE inh -5.8 and GAA850 FXN act 5.3.
`CCCOc1ccc(/C=C2\SC(N)=NC2=O)cc1OC` gave SMARCA2 activ 3.1, proKLK7 act 17.8*, FAS-TE inh -5.9, GAA850 FXN act 3.8, KLK7 act conf -0.1 and EDANS interfere -1.9.
For COCCCn1c(=N)c(C(N)=S)cc2c(=O)n3cccc(C)c3nc21 the results were SMARCA2 activ -1.9, proKLK7 act 35.4*, FAS-TE inh -5.6, GAA850 FXN act 3.4, KLK7 act conf 21.4* and EDANS interfere 24.3*.
For Cc1nnc(-c2ccccc2)o1 the results were SMARCA2 activ -3.4, proKLK7 act 0.4, FAS-TE inh -7.9 and GAA850 FXN act 3.8.
CCN(CC)C(=O)[C@H]1C[C@H](CC(=O)NCc2ccc(OC)c(OC)c2)C(=O)N2CCc3c([nH]c4cc(-c5ccco5)ccc34)[C@]12C was read as SMARCA2 activ -5.9, proKLK7 act 140.9*, FAS-TE inh -2.1, GAA850 FXN act -3.1, KLK7 act conf 68.0* and EDANS interfere 75.7*.
For CCOC(=O)N1CCC2(CC1)CC(=O)c1c(ccc3oc(C(=O)O)c(C)c13)O2 the results were SMARCA2 activ 1.0, proKLK7 act 18.2*, FAS-TE inh -7.8, GAA850 FXN act -1.2, KLK7 act conf 46.2*, EDANS interfere 33.6* and EDANS interf >69.5.
`CC[C@]12c3[nH]c4cc(-c5ccco5)ccc4c3CCN1C(=O)[C@@H](CC(=O)NCCc1ccccn1)C[C@@H]2C(=O)N1CCN(C(=O)c2ccco2)CC1` gave SMARCA2 activ -0.2, proKLK7 act 150.9*, FAS-TE inh -3.5, GAA850 FXN act -0.6, KLK7 act conf 119.4* and EDANS interfere 137.9*.
Screening Cn1c(N)c(C(=O)COC(=O)CCCN2C(=O)c3ccccc3C2=O)c(=O)n(C)c1=O returned SMARCA2 activ -2.2, proKLK7 act -0.4, FAS-TE inh -2.1 and GAA850 FXN act 1.1.
`Cc1cccc(NC(=O)C2COc3ccccc3O2)c1` (centres undefined) gave SMARCA2 activ 1.3, proKLK7 act -0.1, FAS-TE inh -0.1 and GAA850 FXN act 1.4.
`O=C(COC(=O)c1ccccc1NCCO)NCc1cccs1` gave SMARCA2 activ 3.1, proKLK7 act 17.6*, FAS-TE inh -2.7, GAA850 FXN act 2.0, KLK7 act conf 19.3* and EDANS interfere 20.6*.
For O=C1C2(CCC13COC(c1ccc(O)cc1)OC3)COC(c1ccc(O)cc1)OC2 (centres undefined) the results were SMARCA2 activ -2.6, proKLK7 act -0.2, FAS-TE inh -6.5 and GAA850 FXN act -1.8.
`COc1ccc(C2c3[nH]c4ccccc4c3CCN2CCCn2cccn2)c(C)c1C` (centres undefined) gave SMARCA2 activ -5.5, proKLK7 act 26.6*, FAS-TE inh 16.1, GAA850 FXN act -7.7, KLK7 act conf 18.8* and EDANS interfere 19.9*.
Screening CCCC(=O)Oc1ccc2c(C)cc(=O)oc2c1 returned SMARCA2 activ -0.9, proKLK7 act 655.6*, FAS-TE inh 2.8, GAA850 FXN act 0.2, KLK7 act conf 685.6* and EDANS interfere 706.4*.
`CN(C)CCCN(C(=O)/C=C/c1cccs1)c1nc2ccc(F)cc2s1` gave SMARCA2 activ 2.8, proKLK7 act 35.1*, FAS-TE inh -6.9, GAA850 FXN act 2.5, KLK7 act conf 153.5* and EDANS interfere 232.0*.
CCS(=O)(=O)n1nc(-c2ccccc2)nc1N was read as SMARCA2 activ 1.3, proKLK7 act -0.8, FAS-TE inh -6.7 and GAA850 FXN act 2.1.
COc1ccc(CCNC(=O)c2ccc3nc4cc(Cl)ccc4c(=O)n3c2)cc1OC was read as SMARCA2 activ -0.8, proKLK7 act -0.8, FAS-TE inh 1.2 and GAA850 FXN act -0.2.
For CCCc1cc(=O)oc2c3c(cc(OCC(=O)N[C@@H](C)C(=O)O)c12)OC(C)(C)CC3 the results were SMARCA2 activ -2.7, proKLK7 act 49.2*, FAS-TE inh -0.3, GAA850 FXN act 1.6, KLK7 act conf 70.0* and EDANS interfere 78.5*.
Screening CCC1CCCCN1CCCNC(=O)c1ccc2nc(N3CCC(C)CC3)sc2c1 (centres undefined) returned SMARCA2 activ 7.6, proKLK7 act 0.1, FAS-TE inh -6.9 and GAA850 FXN act 2.3.
`CCOC(=O)N1CCC(NC(=O)c2ccc3c(c2)N(C)CCS3)CC1` gave SMARCA2 activ -4.2, proKLK7 act 50.7*, FAS-TE inh -2.5, GAA850 FXN act -1.9, KLK7 act conf 66.3* and EDANS interfere 72.6*.
Screening CCOC(=O)[C@@H]1[C@H]2COc3ccc(Br)cc3[C@@H]2N2C(=O)N(c3cccc(Cl)c3)C(=O)[C@]12C returned SMARCA2 activ -2.9, proKLK7 act 0.4, FAS-TE inh 42.4 and GAA850 FXN act 1.1.
CC[C@]12c3[nH]c4cc(-c5ccco5)ccc4c3CCN1C(=O)[C@@H](CC(=O)NCCCn1ccnc1)C[C@@H]2C(=O)N1CCN(C(=O)c2ccco2)CC1 was read as SMARCA2 activ -1.7, proKLK7 act 97.1*, FAS-TE inh -4.0, GAA850 FXN act 0.0, KLK7 act conf 130.8* and EDANS interfere 130.0*.
For Cc1c(Cl)c(=O)oc2cc(OC(C)C)ccc12 the results were SMARCA2 activ -1.7, proKLK7 act 14.7*, FAS-TE inh 8.0, GAA850 FXN act 1.7, KLK7 act conf 0.9 and EDANS interfere 2.9.
